Assay results taken from PubChem BioAssay AID1159580 (chemical genetic matrix, 2015).
In all, about 5,500 compounds went through this assay and about 2,000 (36%) were called active. Another 18% or so got no clear call; they are omitted. No stated cut-off is given here; in the data, active means normalized growth mostly below about 0.91 (no sharp cut-off); inconclusive means no clear call, values can overlap the other calls; inactive means mostly above about 0.92. The list shows a part of the results.

Assay: chemical genetic growth profiling, strain panel (AID 1159580);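 further: tested at 20 µM; growth read once vehicle control cultures reached saturation at 30 °C; 1 = growth at the plate median or of vehicle wells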
Conditions: growth OD

Measured: normalized growth

NC(=O)NCCCC(N)C(=O)O (configuration not stated)
inactive: S. cerevisiae deletion strains, locus YJR075W, strain HOC1, stronger effect = lower value 1.03 | S. cerevisiae deletion strains, locus YKL009W, strain mrt4, stronger effect = lower value 0.984 | S. cerevisiae deletion strains, locus YKL068W, stronger effect = lower value 0.999 | S. cerevisiae deletion strains, locus YKL085W, strain MDH1 (second series), stronger effect = lower value 1 | S. cerevisiae deletion strains, locus YKL085W, strain MDH1, stronger effect = lower value 1 | S. cerevisiae deletion strains, locus YKL160W, strain elf1, stronger effect = lower value 0.979 | S. cerevisiae deletion strains, locus YKL190W, strain CNB1, stronger effect = lower value 1.02 | S. cerevisiae deletion strains, locus YKR001C, strain vps1, stronger effect = lower value 1 | S. cerevisiae deletion strains, locus YKR026C, strain gcn3, stronger effect = lower value 1 | S. cerevisiae deletion strains, locus YKR091W, strain srl3, stronger effect = lower value 0.997 | S. cerevisiae deletion strains, locus YLL001W, strain dnm1, stronger effect = lower value 1 | S. cerevisiae deletion strains, locus YLL026W, stronger effect = lower value 1.01 | S. cerevisiae deletion strains, locus YLL041C, strain sdh2, stronger effect = lower value 0.987 | S. cerevisiae deletion strains, locus YLR027C, strain aat2, stronger effect = lower value 0.996 | S. cerevisiae deletion strains, locus YLR039C, strain RIC1, stronger effect = lower value 1.03 | S. cerevisiae deletion strains, locus YLR058C, strain SHM2, stronger effect = lower value 1.02 | S. cerevisiae deletion strains, locus YLR102C, strain apc9, stronger effect = lower value 0.997 | S. cerevisiae deletion strains, locus YLR113W, strain HOG1, stronger effect = lower value 1.02 | S. cerevisiae deletion strains, locus YLR221C, strain rsa3, stronger effect = lower value 0.971 | S. cerevisiae deletion strains, locus YLR258W, strain gsy2, stronger effect = lower value 1.03 | S. cerevisiae deletion strains, locus YLR262C, strain YPT6 (second series), stronger effect = lower value 1 | S. cerevisiae deletion strains, locus YLR262C, strain YPT6, stronger effect = lower value 1.04 | S. cerevisiae deletion strains, locus YLR268W, strain sec22, stronger effect = lower value 0.989 | S. cerevisiae deletion strains, locus YLR320W, strain mms22, stronger effect = lower value 1.03 | S. cerevisiae deletion strains, locus YLR330W, strain CHS5, stronger effect = lower value 1.01 | S. cerevisiae deletion strains, locus YLR342W, strain FKS1 (second series), stronger effect = lower value 1.01 | S. cerevisiae deletion strains, locus YLR342W, strain FKS1, stronger effect = lower value 1.01 | S. cerevisiae deletion strains, locus YLR357W, strain rsc2, stronger effect = lower value 1.01 | S. cerevisiae deletion strains, locus YLR370C, strain arc18, stronger effect = lower value 0.987 | S. cerevisiae deletion strains, locus YLR371W, strain rom2, stronger effect = lower value 0.995 | S. cerevisiae deletion strains, locus YLR384C, strain iki3, stronger effect = lower value 1 | S. cerevisiae deletion strains, locus YLR418C, strain cdc73, stronger effect = lower value 0.989 | S. cerevisiae deletion strains, locus YML016C, strain PPZ1, stronger effect = lower value 1.02 | S. cerevisiae deletion strains, locus YML032C, strain rad52, stronger effect = lower value 0.999 | S. cerevisiae deletion strains, locus YML120C, strain ndi1, stronger effect = lower value 0.962 | S. cerevisiae deletion strains, locus YML124C, strain tub3, stronger effect = lower value 0.989 | S. cerevisiae deletion strains, locus YMR058W, strain fet3, stronger effect = lower value 0.983 | S. cerevisiae deletion strains, locus YMR078C, strain ctf18, stronger effect = lower value 0.992 | S. cerevisiae deletion strains, locus YMR125W, strain sto1, stronger effect = lower value 1.01 | S. cerevisiae deletion strains, locus YMR129W, stronger effect = lower value 0.991 | S. cerevisiae deletion strains, locus YMR205C, strain PFK2, stronger effect = lower value 1.05 | S. cerevisiae deletion strains, locus YMR223W, strain ubp8, stronger effect = lower value 0.998 | S. cerevisiae deletion strains, locus YMR231W, strain pep5, stronger effect = lower value 1.01 | S. cerevisiae deletion strains, locus YMR263W, strain SAP30, stronger effect = lower value 1.02 | S. cerevisiae deletion strains, locus YMR307W, strain GAS1, stronger effect = lower value 1.02 | S. cerevisiae deletion strains, locus YNL067W, strain RPL9B, stronger effect = lower value 1.04 | S. cerevisiae deletion strains, locus YNL071W, strain lat1, stronger effect = lower value 0.999 | S. cerevisiae deletion strains, locus YNL128W, strain TEP1, stronger effect = lower value 1.04 | S. cerevisiae deletion strains, locus YNL153C, strain GIM3, stronger effect = lower value 1.02 | S. cerevisiae deletion strains, locus YNL183C, strain NPR1, stronger effect = lower value 0.963 | S. cerevisiae deletion strains, locus YNL209W, strain ssb2, stronger effect = lower value 1 | S. cerevisiae deletion strains, locus YNL233W, strain BNI4, stronger effect = lower value 1.02 | S. cerevisiae deletion strains, locus YNL248C, strain rpa49, stronger effect = lower value 0.941 | S. cerevisiae deletion strains, locus YNL250W, strain rad50, stronger effect = lower value 1 | S. cerevisiae deletion strains, locus YNL271C, strain bni1, stronger effect = lower value 0.992 | S. cerevisiae deletion strains, locus YNL298W, strain CLA4, stronger effect = lower value 1.01 | S. cerevisiae deletion strains, locus YNL307C, strain MCK1, stronger effect = lower value 0.981 | S. cerevisiae deletion strains, locus YNL322C, strain KRE1 (second series), stronger effect = lower value 0.988 | S. cerevisiae deletion strains, locus YNL322C, strain KRE1, stronger effect = lower value 1.02 | S. cerevisiae deletion strains, locus YNR049C, strain mso1, stronger effect = lower value 1 | S. cerevisiae deletion strains, locus YNR052C, strain pop2, stronger effect = lower value 1 | S. cerevisiae deletion strains, locus YOL006C, strain TOP1, stronger effect = lower value 1.04 | S. cerevisiae deletion strains, locus YOL012C, strain htz1 1.42 | S. cerevisiae deletion strains, locus YOL147C, strain pex11, stronger effect = lower value 0.994 | S. cerevisiae deletion strains, locus YOR001W, strain rrp6, stronger effect = lower value 0.958 | S. cerevisiae deletion strains, locus YOR061W, strain CKA2, stronger effect = lower value 1.03 | S. cerevisiae deletion strains, locus YOR069W, strain VPS5, stronger effect = lower value 1.01 | S. cerevisiae deletion strains, locus YOR070C, strain gyp1, stronger effect = lower value 0.999 | S. cerevisiae deletion strains, locus YOR080W, strain dia2, stronger effect = lower value 1.01 | S. cerevisiae deletion strains, locus YOR083W, strain WHI5, stronger effect = lower value 0.958 | S. cerevisiae deletion strains, locus YOR106W, strain vam3, stronger effect = lower value 0.978 | S. cerevisiae deletion strains, locus YOR136W, strain idh2, stronger effect = lower value 0.988 | S. cerevisiae deletion strains, locus YOR144C, strain elg1, stronger effect = lower value 0.993 | S. cerevisiae deletion strains, locus YOR184W, strain ser1, stronger effect = lower value 0.99 | S. cerevisiae deletion strains, locus YOR231W, strain MKK1, stronger effect = lower value 0.991 | S. cerevisiae deletion strains, locus YOR265W, strain rbl2, stronger effect = lower value 0.998 | S. cerevisiae deletion strains, locus YOR270C, strain vph1, stronger effect = lower value 0.964 | S. cerevisiae deletion strains, locus YOR290C, strain snf2, stronger effect = lower value 1 | S. cerevisiae deletion strains, locus YOR316C, strain cot1, stronger effect = lower value 0.996 | S. cerevisiae deletion strains, locus YPL051W, strain arl3, stronger effect = lower value 0.981 | S. cerevisiae deletion strains, locus YPL055C, strain LGE1, stronger effect = lower value 1.07 | S. cerevisiae deletion strains, locus YPL078C, strain atp4, stronger effect = lower value 0.949 | S. cerevisiae deletion strains, locus YPL106C, strain sse1, stronger effect = lower value 1.03 | S. cerevisiae deletion strains, locus YPL240C, strain hsp82, stronger effect = lower value 0.988 | S. cerevisiae deletion strains, locus YPL241C, strain CIN2, stronger effect = lower value 1.01 | S. cerevisiae deletion strains, locus YPL256C, strain CLN2, stronger effect = lower value 0.988 | S. cerevisiae deletion strains, locus YPR119W, strain clb2, stronger effect = lower value 0.995 | S. cerevisiae deletion strains, locus YPR141C, strain kar3, stronger effect = lower value 1 | S. cerevisiae deletion strains, locus YPR163C, strain tif3, stronger effect = lower value 0.989 | S. cerevisiae deletion strains, locus YPR167C, strain met16, stronger effect = lower value 0.995 | S. cerevisiae deletion strains, strain wtn01, stronger effect = lower value 0.986 | S. cerevisiae strains, strain wild type, stronger effect = lower value 1.01
